“And” between values parts separate entries of the source, which are not always exact repeats. Identical values can stand only once. A number with no mark means an inactive call. A call without a number means that no potency is given here. The source made the active and inactive calls. The call rests on the fitted dose curve; in most records, active means well fitted curve in the direction sought with a large enough effect in the repeat runs; inconclusive means weak or mixed curves; inactive means flat fitted curve, though single readings scatter.
Assay: qHTS assay to test for compound auto fluorescence at 460 nm (blue) in HepG2 cells (AID 720687)
Conditions: autofluorescence 405/460 nm, 1 h; series mostly up to 91.3 µM
Text: U.S. Tox21 Program National Center for Advancing Translational Sciences [NCATS] NIH Chemical Genomics Center [NCGC] U.S. Environmental Protection Agency [EPA] National Institutes of Environmental Health Sciences [NIEHS] National Toxicology Program [NTP] U.S. Food and Drug Administration [FDA] Tox21 Assay Overview: Compound auto fluorescence often interferes with screening of the compound library against various biological targets and signaling pathways. Some of these compounds may have fluorophoric properties. Such properties may interfere with the assay outputs resulting in false positives and/or negatives. To decrease such complications and ensure the compound activities are relevant in terms of biological response, the Tox21 10K compound library was screened for auto fluorescence. From the fluorophores used as reporter signals in our screening assays, the auto fluorescence equivalencies of compounds against three fluorophores have been evaluated: Triamterene, Fluorescein and Rose Bengal sodium for blue, green and red fluorescence, respectively. The fluorescence intensities were measured using Excitation/Emission wavelengths at 405/460nm, 485/535nm and 540/590nm for blue, green and red labels, respectively. This assay includes the blue fluorescence data.
Tox21 Assay Protocol Summary: 2,000 HepG2 cells in 5 uL of culture medium (MEM containing 10% FBS) per well were dispensed into black wall/clear bottom 1536-well plates using a Multidrop Combi Dispenser (ThermoFisher Scientific, Waltham, MA). The assay plates were incubated overnight at 37 C to allow cell attachment to the well bottom, followed by the transfer of 23 nL compound or DMSO vehicle by a pintool work station (Kalypsys , San Diego, CA). After the assay plates were incubated for 1 hr at 37 C and 5% CO2, fluorescence intensities in the assay plates were measured by an Envision (PerkinElmer, Shelton, CT) plate reader using three labels for measuring blue, green and red fluorescence at […] 460, 535 and 590 nm respectively.
Potency means the concentration at half of the fitted maximal effect; tags describe the fitted curve by direction and shape or compound fluorescence and quenching.

| Compound | Potency | fluorescence, % of fluorescent control |
| --- | --- | --- |
| CC(=O)O[C@@H]1C(=O)O[C@@H]2[C@H]1OC(=O)[C@@H]2OC(C)=O | inactive |  |
| C=CC(=O)OCCOC(=O)CCC(=O)O | inactive |  |
| Cc1cc(NC(=O)C(=O)O)cc(C)c1Oc1ccc(O)c2c1CCC2 | inactive |  |
| CCOC(=O)CC(=O)c1cc(F)c(Cl)nc1Cl | inactive |  |
| CCCCCCCCCCCCCCCC(=O)OC/C=C(C)/C=C/C=C(C)/C=C/C1=C(C)CCCC1(C)C | inactive |  |
| CCCCCCCCCC(=O)OCC | inactive |  |
| CC(=O)/C=C/C1C(C)=CCCC1(C)C (stereo not given) | inactive |  |
| Cc1ccccc1N=Nc1ccc(N=Nc2c(O)ccc3ccccc23)c(C)c1 | inactive |  |
| CCCOc1ccc2nc(NC(=O)OC)[nH]c2c1 | inactive |  |
| CC(=O)NCCCS(=O)(=O)O | inactive |  |
| CN1CCC(=C2c3ccccc3CCc3sccc32)CC1 | inactive |  |
| CC(C)(C)C(=O)OCOP(=O)(COCCn1cnc2c(N)ncnc21)OCOC(=O)C(C)(C)C | inactive |  |
| Nc1nc(N)c2nc(CNc3ccc(C(=O)N[C@@H](CCC(=O)O)C(=O)O)cc3)cnc2n1 | 39.8 µM [fluorescent] (active) |  |
| S=C(S)NCCNC(=S)S | inactive |  |
| CCCCC(CC)(CO)CO | inactive |  |
| CN1CCC(OC(c2ccccc2)c2ccccc2)CC1 |  | -0.0097% [at 18.6 µM] |
| CCCCCCOC(=O)CCC | inactive |  |
| CCCCCOC(=O)c1ccc(O)cc1 | inactive |  |
| c1ccc(OCc2ccc(CCCN3CCOCC3)cc2)cc1 | inactive |  |
| Cn1c(=O)c2c(ncn2CC(O)CO)n(C)c1=O (stereo not given) |  | -0.0218% [at 18.6 µM] |

| Compound | Potency | fluorescence, % of fluorescent control |
| --- | --- | --- |
| CCN1CCC[C@H]1CNC(=O)c1c(OC)ccc(Br)c1OC | inactive |  |
| CCCCCC/C=C/C=O | inactive |  |
| COC(=O)CSc1cc(N=c2sc(=O)n3n2CCCC3)c(F)cc1Cl | inactive |  |
| O=C(c1ccccc1)c1ccc2n1CCC2C(=O)O (stereo not given) | inactive |  |
| O=C(O)/C=C/c1cnc[nH]1 | inactive |  |
| C=CC[N+]1([C@H]2C[C@H]3[C@@H]4CC[C@H]5C[C@H](OC(C)=O)[C@@H](N6CCCCC6)C[C@]5(C)[C@H]4CC[C@]3(C)[C@H]2OC(=O)CC)CCCCC1 | inactive |  |
| CC(=O)CC(=O)c1ccccc1 | inactive |  |
| COC(=O)C(C)=O | inactive |  |
| Cc1ncsc1CCO | inactive |  |
| NC[C@H]1O[C@H](O[C@H]2[C@H](O)[C@@H](O[C@H]3O[C@H](CO)[C@@H](O)[C@H](N)[C@H]3O)[C@H](N)C[C@@H]2N)[C@H](O)[C@@H](O)[C@@H]1O |  | 0.0301% [at 18.6 µM] and -0.0315% [at 3.72 µM] |
| CCCCCCCCCCCCCCCCCBr |  | 0.0228% [at 18.6 µM] |
| CC(C)(C)C1CCCCC1O (stereo not given) | inactive |  |
| CC[C@H](C)[C@H](N)C(=O)O | inactive |  |
| Oc1ccc(Sc2ccc(O)cc2)cc1 | inactive |  |
| CC(=O)SCc1ccco1 | inactive |  |
| O=[N+]([O-])c1cccc(Cl)c1Cl | inactive |  |
| C=CC(=O)OCC(C)OCC(C)OCC(C)OC(=O)C=C (stereo not given) | inactive |  |
| Cc1c(Cn2ccnc2)c2ccccc2n1CCC(=O)O | inactive |  |
| CC(C)(C)c1ccc(S)cc1 | inactive |  |
| OCC1CC2CC1C1CCC(CO)C21 (stereo not given) | inactive |  |

From PubChem BioAssay (Tox21)
